Consider 7 compounds from PubChem BioAssay AID624093 (National Center for Advancing Translational Sciences (NCATS), 2012).

Results filed as inconclusive are left out. Activity calls are given as the source filed them. Calls follow the shape of the dose curve; as a rule, active = well fitted inhibition curve with a large enough effect; inconclusive = small, poorly fitted or top-dose-only effect; inactive = flat fitted curve, though single readings scatter.

The target of the assay is Dual specificity tyrosine-phosphorylation-regulated kinase 1A (Homo sapiens) (UniProt Q13627). Briefly: Confirmation Assay for Inhibitors of Dyrk1a (Kinase-Glo Assay): KU probe. Conditions: Kinase-Glo ATP luminescence; series mostly up to 76.9 µM; activity, negative = inhibition: at the top concentration. The procedure, abridged: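 Human Dyrk1A at 5nM with 8uM DYRKtide and 2uM ATP in 25mM Tris-HCl pH 7.5, 10mM MgCl2, 0.5mM EGTA, 5mM cysteine, 0.01% Triton X-100; 2 h at room temperature. Residual ATP read by Kinase-Glo luminescence.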
`Cc1csc(CNc2ncnc3ccc(-c4ccc(CO)o4)cc23)n1`: the Potency was 10400 nM (active). As for `c1nc(NCC2CCCCC2)c2cc(-c3ccc4c(c3)OCO4)ccc2n1`, the Potency was 116 nM (active). As for `Clc1ccc(CNc2ccnc(-c3ccc4c(c3)OCO4)n2)cc1`, the “activity, negative = inhibition” value was -15.5% (inactive). As to `Cc1csc(CNc2ncnc3ccc(-c4ccc(C(=O)O)o4)cc23)n1`, the Potency was 23200 nM (active). For the compound `Cc1noc(C)c1-c1nccc(NCc2ccc(Cl)c(Cl)c2)n1`, the “activity, negative = inhibition” value is -4.65% (inactive). Turning to `Cc1c(-c2ccnc(NCc3cccnc3)n2)sc(=O)n1C`, the Potency is 146 nM (active). `c1cncc(CNc2nccc(-c3ccc4c(c3)OCO4)n2)c1`: the Potency was 36.8 nM (active).
